Measurements published in PubChem BioAssay (Tox21).
Values joined by “and” are separate entries in the source; they are usually repeats but may differ in a detail not shown here. Identical values can stand only once. Inconclusive results are not listed. Entries that show only a call come without a potency. More than one record can exist for a structure, and the calls need not agree. Active and inactive are the calls of the source. Unless noted, calls come from the whole dose curve.

Tests used:
[1] = Nuclear factor erythroid 2-related factor 2/antioxidant responsive element (Nrf2/ARE) small molecule agonists: qHTS cell viability counter screen in human keratinocytes (AID 1919968; active = well fitted curve in the direction sought with a large enough effect in the repeat runs; an effect the other way counts as inactive or inconclusive; note: nearly all actives have a fitted effect of over 55% in size; note: potency is the fitted concentration of half-maximal effect)
How it was run: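 Measured as CellTiter-Fluor fluorescence, this readout tracks cytotoxicity in the same wells as the ARE-luciferase screen. HaCaT reporter cells (1,500/well) received compounds after a 5 h pre-incubation and were exposed for 23 h.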

[2] = Nuclear factor erythroid 2-related factor 2/antioxidant responsive element (Nrf2/ARE) small molecule agonists: luciferase reporter gene qHTS assay in human keratinocytes (AID 1919969); note: nearly all actives have a fitted effect of over 35% in size; note: potency is the fitted concentration of half-maximal effect
[3] = biological target: Gonadotropin-releasing hormone receptor (Homo sapiens) (UniProt P30968); assay: Human gonadotropin-releasing hormone receptor (GnRHR) small molecule agonists, calcium flux assay in GnRHR-HEK293 cells (AID 1920063); note: nearly all actives have a fitted effect of over 35% in size; note: potency is the fitted concentration of half-maximal effect
How it was run: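 Fluorescence kinetics (480 nm excitation, 540 nm emission; 3 min, 1 s steps) report calcium mobilisation in human GnRHR-HEK293 cells in agonist mode. Dye incubation: 1 h, 37 C.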

[4] = biological target: KiSS-1 receptor (Homo sapiens) (UniProt Q969F8); assay: Human kisspeptin (KISS1R) small molecule agonists, calcium flux assay in KISS1R-HEK293 cells (AID 1920064; active = well fitted curve in the direction sought with a large enough effect in the repeat runs; an effect the other way counts as inactive or inconclusive; note: potency is the fitted concentration of half-maximal effect)
How it was run: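 Measures KISS1R agonism through calcium-sensitive dye fluorescence in stably transfected HEK293 cells, read for 3 min after pin-tool compound delivery; 15-point titrations in triplicate.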

[5] = p53 small molecule agonists, cell-based qHTS assay with human liver microsomes: qHTS cell viability counter screen (AID 1963579); note: nearly all actives have a fitted effect of over 45% in size; note: potency is the fitted concentration of half-maximal effect
How it was run: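 Metabolically activated exposure: compounds, human liver microsomes and NADPH (0.5 mg/mL final apiece) were added to p53RE-bla cells seeded 5 h earlier, left 16 h at 37 C, and then assessed for viability by CellTiter-Glo luminescence.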

[6] = p53 small molecule agonists, cell-based qHTS assay with rat liver microsomes: qHTS cell viability counter screen (AID 1963580); note: nearly all actives have a fitted effect of over 45% in size
How it was run: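 Intracellular ATP, by CellTiter-Glo luminescence, defines viability. HCT-116 p53RE-bla cells, 4,000 per well, were compound-treated in the presence of rat liver microsomes and NADPH for 16 h at 37 C.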

[7] = p53 small molecule agonists, cell-based qHTS assay: qHTS cell viability counter screen (AID 1963581); note: nearly all actives have a fitted effect of over 45% in size
How it was run: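 In the same plates used for the p53 bla reporter, HCT-116 cells given compounds for 16 h at 37 C received CellTiter-Glo; luminescence was recorded 30 min later at room temperature.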

[8] = biological target: Beta-2 adrenergic receptor (Homo sapiens) (UniProt P07550); assay: Adrenergic beta2 receptor (ADRB2) small molecule antagonists, cell-based qHTS assay (AID 1963592); note: series mostly up to about 92 µM; nearly all actives have a fitted effect of over 50% in size
How it was run: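 Cells (CHO, stable ADRB2 overexpression) incubated 18-20hr at 37C; compounds added from DMSO; agonist mix (1nM isoproterenol, 100uM IBMX, 25uM Ro-20-1724) added; 0.5hr RT; d2-cAMP and anti-cAMP-cryptate added; 1hr RT; 665/615 nm read.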

[9] = biological target: Beta-2 adrenergic receptor (Homo sapiens) (UniProt P07550); assay: Adrenergic beta2 receptor (ADRB2) small molecule agonists, cell-based qHTS assay (AID 1963593); note: potency is the fitted concentration of half-maximal effect;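 for activation: CHO cells stably overexpressing human ADRB2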
How it was run: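 CHO cells stably over-expressing ADRB2 were plated overnight at 37C, then dosed with compounds plus a stimulation mix containing 100uM IBMX and 25uM Ro-20-1724 for 0.5hr at room temperature. cAMP was measured by HTRF competition, 1hr.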

[10] = biological target: D(2) dopamine receptor (Homo sapiens) (UniProt P14416); assay: Dopamine D2 receptor (DRD2) small molecule agonists, cell-based qHTS assay (AID 1963594); note: nearly all actives have a fitted effect of over 35% in size
How it was run: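 cAMP accumulation in DRD2-HEK293 cells measured by HTRF after 1 h detection; compounds added 10 min before NKH477 (200nM […]) forskolin-analogue stimulation, 30 min at room temperature, with Ro20-1724 present at 0.1 mM final.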

[11] = biological target: D(2) dopamine receptor (Homo sapiens) (UniProt P14416); assay: Dopamine D2 receptor (DRD2) small molecule antagonists, cell-based qHTS assay (AID 1963595; active = well fitted inhibition curve with a large enough effect in the signal ratio in the repeat runs, with a control signal flat; the % refers to the signal ratio; note: potency is the fitted concentration of half-maximal effect)
How it was run: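 HTRF cAMP read-out at 665 and 620 nm emission (340 nm excitation). Antagonist mode: compounds were tested against 12 nM quinpirole in DRD2-HEK293 cells, with 200 nM NKH477 raising cAMP and 0.1 mM Ro20-1724 blocking its breakdown.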

[12] = biological target: 5-hydroxytryptamine receptor 2A (Homo sapiens) (UniProt P28223); assay: 5-hydroxytryptamine receptor 2A (HTR2A) small molecule antagonists, cell-based qHTS assay (AID 1963586); note: nearly all actives have a fitted effect of over 45% in size
How it was run: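 Antagonist-mode intracellular calcium assay: DOI (4 nM) added after 5 min compound pre-incubation at room temperature to dye-loaded HTR2A-CHO cells. Fluorescence followed for 3 min, sampled every second.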

[13] = biological target: 5-hydroxytryptamine receptor 2A (Homo sapiens) (UniProt P28223); assay: 5-hydroxytryptamine receptor 2A (HTR2A) small molecule agonists, cell-based qHTS assay (AID 1963587); note: nearly all actives have a fitted effect of over 30% in size
How it was run: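 Kinetic calcium-flux fluorescence (2 min, 1 sec intervals) after compound addition in agonist mode. HTR2A-CHO cells were cultured 18 h, then dye-loaded 1 h at 37 C.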

[14] = biological target: Muscarinic acetylcholine receptor M1 (Homo sapiens) (UniProt P11229); assay: Cholinergic receptor muscarinic 1 (CHRM1) small molecule agonists, cell-based qHTS assay (AID 1963589); note: nearly all actives have a fitted effect of over 35% in size
How it was run: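 Each compound was tested at 15 concentrations across three independent runs on dye-loaded CHO cells stably expressing human CHRM1, reading intracellular calcium fluorescence kinetically at 1 sec intervals.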

[15] = cAMP Responsive Elements (CRE) small molecule antagonists, cell-based qHTS assay (AID 1963591; active = well fitted inhibition curve with a large enough effect in the signal ratio in the repeat runs, not every such curve was filed as active; the % refers to the signal ratio)
How it was run: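 Inhibition of NKH477-driven (0.25 uM final) CRE-beta-lactamase signal in HEK293T cells, 3 h compound exposure at 37 °C, detected by FRET substrate fluorescence.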

[16] = biological target: Muscarinic acetylcholine receptor M1 (Homo sapiens) (UniProt P11229); assay: Cholinergic receptor muscarinic 1 (CHRM1) small molecule antagonists, cell-based qHTS assay (AID 1963588); note: nearly all actives have a fitted effect of over 40% in size; note: potency is the fitted concentration of half-maximal effect
How it was run: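 CHRM1-CHO calcium-flux assay, antagonist mode. Cells were seeded 18 h, dye-loaded 1 h at 37 C and given compound for 5 min at RT, then acetylcholine was added at 50nM. FDSS fluorescence was read 3 min; 15 concentrations, three runs.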

[17] = cAMP Responsive Elements (CRE) small molecule agonists, cell-based qHTS assay (AID 1963590)
How it was run: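 Cell line: CRE-bla HEK 293T; medium DMEM/10% dialyzed FBS/0.1 mM NEAA/1 mM pyruvate/25 mM HEPES; 3 h compound exposure; beta-lactamase FRET readout after 2 h substrate loading at RT.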

[18] = p53 small molecule agonists, cell-based qHTS assay (AID 1963582; active = well fitted activation curve with a large enough effect in the signal ratio in the repeat runs, not every such curve was filed as active; the % refers to the signal ratio)
How it was run: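 Compounds are pin-transferred in DMSO onto p53RE-bla cells and incubated 16 h at 37 C. The B/G FRET beta-lactamase substrate is then applied for 2 h at RT and fluorescence recorded.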

Gonadotropin-releasing hormone receptor (Homo sapiens), sequence (P30968 whole entry, looked up): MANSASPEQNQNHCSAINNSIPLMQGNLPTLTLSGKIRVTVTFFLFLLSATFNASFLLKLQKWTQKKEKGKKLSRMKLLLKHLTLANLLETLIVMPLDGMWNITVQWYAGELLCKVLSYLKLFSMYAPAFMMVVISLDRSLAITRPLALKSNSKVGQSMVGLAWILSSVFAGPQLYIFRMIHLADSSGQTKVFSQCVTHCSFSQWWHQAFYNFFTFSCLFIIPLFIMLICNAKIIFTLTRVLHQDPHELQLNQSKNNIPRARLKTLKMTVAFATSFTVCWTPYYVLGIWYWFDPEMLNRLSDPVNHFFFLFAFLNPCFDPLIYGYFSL
D(2) dopamine receptor (Homo sapiens), sequence (P14416 whole entry, looked up): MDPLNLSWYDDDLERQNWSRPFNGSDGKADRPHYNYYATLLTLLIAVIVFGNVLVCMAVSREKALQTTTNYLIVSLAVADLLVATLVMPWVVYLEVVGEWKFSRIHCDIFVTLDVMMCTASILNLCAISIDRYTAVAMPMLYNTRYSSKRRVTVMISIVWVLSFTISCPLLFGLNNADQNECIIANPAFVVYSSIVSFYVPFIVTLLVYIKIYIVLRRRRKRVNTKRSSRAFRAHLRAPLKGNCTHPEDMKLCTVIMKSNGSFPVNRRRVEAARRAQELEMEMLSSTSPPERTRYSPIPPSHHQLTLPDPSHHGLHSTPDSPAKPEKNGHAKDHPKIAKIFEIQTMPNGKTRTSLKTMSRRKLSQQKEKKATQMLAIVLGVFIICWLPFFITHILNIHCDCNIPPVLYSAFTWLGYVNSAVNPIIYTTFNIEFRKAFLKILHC
KiSS-1 receptor (Homo sapiens), sequence (Q969F8 whole entry, looked up): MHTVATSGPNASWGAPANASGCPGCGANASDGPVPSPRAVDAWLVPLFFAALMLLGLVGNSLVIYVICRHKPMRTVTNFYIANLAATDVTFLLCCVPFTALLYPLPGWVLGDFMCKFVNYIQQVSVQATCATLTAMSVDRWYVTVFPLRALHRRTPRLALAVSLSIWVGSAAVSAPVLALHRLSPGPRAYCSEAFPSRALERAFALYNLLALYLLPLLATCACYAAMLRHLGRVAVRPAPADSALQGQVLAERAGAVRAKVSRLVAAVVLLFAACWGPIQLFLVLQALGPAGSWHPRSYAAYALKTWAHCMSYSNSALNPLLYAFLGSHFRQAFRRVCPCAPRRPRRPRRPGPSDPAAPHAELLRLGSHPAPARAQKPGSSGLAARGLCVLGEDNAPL
5-hydroxytryptamine receptor 2A (Homo sapiens), sequence (P28223 whole entry, looked up): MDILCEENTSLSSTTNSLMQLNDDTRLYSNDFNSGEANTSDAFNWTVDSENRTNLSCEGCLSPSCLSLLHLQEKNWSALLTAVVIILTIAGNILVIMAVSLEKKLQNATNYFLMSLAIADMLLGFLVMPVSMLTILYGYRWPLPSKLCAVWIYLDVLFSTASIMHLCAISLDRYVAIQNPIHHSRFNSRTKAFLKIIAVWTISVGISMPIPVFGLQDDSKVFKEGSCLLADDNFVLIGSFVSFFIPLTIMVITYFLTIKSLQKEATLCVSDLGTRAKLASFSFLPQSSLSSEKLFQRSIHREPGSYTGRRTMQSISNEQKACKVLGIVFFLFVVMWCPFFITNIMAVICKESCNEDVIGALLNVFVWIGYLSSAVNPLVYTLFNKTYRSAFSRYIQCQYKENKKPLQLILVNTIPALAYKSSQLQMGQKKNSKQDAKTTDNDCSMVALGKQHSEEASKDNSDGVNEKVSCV
Muscarinic acetylcholine receptor M1 (Homo sapiens), sequence (P11229 whole entry, looked up): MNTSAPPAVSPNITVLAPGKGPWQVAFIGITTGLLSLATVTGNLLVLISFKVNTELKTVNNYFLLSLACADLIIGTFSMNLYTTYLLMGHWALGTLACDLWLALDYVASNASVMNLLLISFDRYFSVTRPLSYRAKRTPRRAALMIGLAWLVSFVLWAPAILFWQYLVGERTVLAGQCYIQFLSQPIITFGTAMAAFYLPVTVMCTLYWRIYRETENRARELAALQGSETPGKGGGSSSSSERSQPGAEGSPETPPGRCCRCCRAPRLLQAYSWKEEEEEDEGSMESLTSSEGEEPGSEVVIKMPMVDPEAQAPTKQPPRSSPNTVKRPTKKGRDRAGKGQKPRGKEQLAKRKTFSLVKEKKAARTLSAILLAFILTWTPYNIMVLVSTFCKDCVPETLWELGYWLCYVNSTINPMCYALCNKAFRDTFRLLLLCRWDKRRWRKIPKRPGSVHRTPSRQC
Beta-2 adrenergic receptor (Homo sapiens), sequence (P07550 whole entry, looked up): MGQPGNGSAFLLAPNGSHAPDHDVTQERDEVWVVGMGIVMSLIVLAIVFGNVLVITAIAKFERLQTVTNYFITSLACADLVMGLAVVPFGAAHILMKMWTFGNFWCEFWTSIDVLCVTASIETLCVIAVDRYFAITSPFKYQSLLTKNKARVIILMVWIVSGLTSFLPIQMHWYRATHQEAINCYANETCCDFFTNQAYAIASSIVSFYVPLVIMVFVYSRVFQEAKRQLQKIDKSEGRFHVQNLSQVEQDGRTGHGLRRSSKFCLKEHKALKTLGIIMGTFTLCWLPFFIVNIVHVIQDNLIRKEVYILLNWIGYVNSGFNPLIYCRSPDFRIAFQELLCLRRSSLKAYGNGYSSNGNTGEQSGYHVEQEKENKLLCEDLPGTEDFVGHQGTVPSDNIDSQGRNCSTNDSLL

SMILES	Potency [1]	Potency [2]	Potency [3]	Potency [4]	Potency [5]	Potency [6]	Potency [7]	Potency [8]	Potency [9]	Potency [10]	Potency [11]	Potency [12]	Potency [13]	Potency [14]	Potency [15]	Potency [16]	Potency [17]	Potency [18]
Cc1c(C)c2c(c(C)c1O)CCC(C)(COc1ccc(CC3SC(=O)NC3=O)cc1)O2 (stereo not drawn)	inactive	inactive	inactive	inactive	inactive	inactive	inactive	inactive	inactive	inactive	inactive	–	–	–	–	–	–	–
COC(=O)C1=C(C)NC(C)=C(C(=O)OCCN(C)Cc2ccccc2)C1c1cccc([N+](=O)[O-])c1 (stereo not drawn)	30.5 µM (active)	inactive	inactive	inactive	–	–	inactive	–	–	inactive	inactive	inactive	inactive	inactive	inactive	–	–	–
Nc1c(S(=O)(=O)O)cc(Br)c2c1C(=O)c1ccccc1C2=O	inactive and 30.6 µM (active)	inactive	inactive	inactive	inactive	–	inactive	–	–	inactive	inactive	inactive	–	inactive	inactive	inactive	inactive	–
C#C[C@]1(O)CC[C@H]2[C@@H]3CCC4=CC(=O)CC[C@@H]4[C@H]3CC[C@@]21C	inactive	inactive	inactive	inactive	–	–	–	inactive	inactive	inactive	inactive	–	–	–	inactive	–	–	–
COc1ccc(OC)c(C(O)CNC(=O)CN)c1 (stereo not drawn)	inactive	inactive	inactive	inactive	–	–	inactive	inactive	inactive	inactive	inactive	inactive	inactive	inactive	inactive	inactive	inactive	inactive
O=C1OC2(c3ccc(O)cc3Oc3cc(O)ccc32)c2ccccc21	9.44 µM (active)	inactive	389 nM (active) and 1.9 µM (active)	550 nM (active) and 2.39 µM (active)	inactive	–	inactive	inactive	–	inactive	inactive	–	–	–	–	–	–	–
O=Cc1ccccc1C=O	61.1 µM (active) and inactive	24.3 µM (active) and inactive	inactive	inactive	–	inactive	inactive	inactive	43.3 µM (active)	inactive	–	inactive	inactive	inactive	inactive	42.1 µM (active) and inactive	–	–
COS(C)(=O)=O	inactive	inactive	inactive	inactive	inactive	inactive	inactive	inactive	inactive	inactive	inactive	–	–	–	inactive	–	inactive	–
CC(C)OC(=O)C(C)(C)Oc1ccc(C(=O)c2ccc(Cl)cc2)cc1	inactive	61.1 µM (active) and inactive	inactive	inactive	inactive	inactive	inactive	inactive	–	inactive	inactive	–	–	–	inactive	–	–	–
Cn1sccc1=O	43.3 µM (active) and 13.7 µM (active)	13.7 µM (active) and 6.86 µM (active)	inactive	inactive	28.9 µM (active) and inactive	–	inactive	inactive	inactive	inactive	inactive	inactive	inactive	–	inactive	inactive	inactive	–
O=c1[nH]cnc2[nH]ncc12	inactive	inactive	inactive	inactive	inactive	inactive	inactive	inactive	–	inactive	inactive	–	–	–	–	–	inactive	–
CCC/C=C/C=O	inactive	inactive	inactive	inactive	inactive	inactive	–	inactive	inactive	inactive	inactive	–	inactive	inactive	inactive	inactive	inactive	–
C=CC(=O)OCC(CO)(COC(=O)C=C)COC(=O)C=C	4.87 µM (active) and 12.2 µM (active)	4.87 µM (active) and 6.11 µM (active)	inactive	inactive	45.9 µM (active) and 9.13 µM (active)	–	–	inactive	6.88 µM (active) and 19.3 µM (active)	inactive	54.6 µM (active) and 21.7 µM (active)	inactive	inactive	inactive	–	inactive	–	–
O=S(=O)(Oc1ccc(Cl)cc1Cl)c1ccccc1	inactive	69.8 µM (active)	inactive	inactive	inactive	–	inactive	inactive	–	inactive	inactive	inactive	inactive	inactive	inactive	inactive	inactive	–
C[N+](C)(C)CCO	inactive	inactive	inactive	inactive	inactive	inactive	inactive	inactive	inactive	inactive	inactive	–	–	–	inactive	–	–	–
COC(=O)Nc1nc2ccc(S(=O)c3ccccc3)cc2[nH]1 (stereo not drawn)	inactive	inactive and 13.3 µM (active)	inactive	inactive	inactive	inactive	–	inactive	inactive	inactive	inactive	–	–	–	inactive	–	inactive	–
CN(C)/N=N/c1nc[nH]c1C(N)=O	inactive	inactive	inactive	inactive	inactive	inactive	inactive	inactive	inactive	inactive	–	–	–	–	–	–	inactive	–
O=S(=O)(O)c1ccc(N=Nc2c(O)ccc3cc(S(=O)(=O)O)ccc23)cc1	30.8 µM (active)	inactive	inactive	inactive	–	inactive	inactive	–	–	–	–	inactive	inactive	inactive	inactive	inactive	inactive	–
C=C[C@H]1CN2CC[C@H]1C[C@@H]2[C@@H](O)c1ccnc2ccc(OC)cc12	inactive	inactive	inactive	inactive	–	inactive	inactive	inactive	inactive	inactive	inactive	inactive	–	inactive	inactive	inactive	inactive	–
O=C(O)c1ccccc1C(c1ccc(O)cc1)c1ccc(O)cc1	inactive	inactive	inactive	inactive	inactive	inactive	–	inactive	–	inactive	inactive	inactive	inactive	inactive	inactive	inactive	inactive	–
Cc1cccc(Nc2ccccc2C(=O)O)c1C	inactive	inactive	inactive	inactive	inactive	inactive	inactive	inactive	inactive	inactive	–	–	–	–	–	–	–	–
